This is an account of results in PubChem BioAssay (NCATS).

The structures appear in SMILES notation. Results filed as inconclusive are left out. Where a structure was tested more than once in an assay, its records may differ in their call. The source made the active and inactive calls. Unless noted, the call rests on the fitted dose curve; in most records, active means well fitted inhibition curve with a large enough effect; inconclusive means small, poorly fitted or top-dose-only effect; inactive means flat fitted curve, though single readings scatter.

The target in assay [1] is Cytochrome P450 1A2 (Homo sapiens) (UniProt P05177). Briefly: p450-cyp1a2 (AID 410; calls by dose curve). A digest of the protocol: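 20nM CYP1A2 with 100uM Luciferin-ME (at Km) in 100mM KPO4; compound preincubated 10 min, NADPH regeneration added, 60 min at room temperature. Luciferin quantified by luminescence after detection reagent; normalized to 57 uM furafylline.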
Cytochrome P450 1A2 (Homo sapiens), sequence (P05177 whole entry, looked up): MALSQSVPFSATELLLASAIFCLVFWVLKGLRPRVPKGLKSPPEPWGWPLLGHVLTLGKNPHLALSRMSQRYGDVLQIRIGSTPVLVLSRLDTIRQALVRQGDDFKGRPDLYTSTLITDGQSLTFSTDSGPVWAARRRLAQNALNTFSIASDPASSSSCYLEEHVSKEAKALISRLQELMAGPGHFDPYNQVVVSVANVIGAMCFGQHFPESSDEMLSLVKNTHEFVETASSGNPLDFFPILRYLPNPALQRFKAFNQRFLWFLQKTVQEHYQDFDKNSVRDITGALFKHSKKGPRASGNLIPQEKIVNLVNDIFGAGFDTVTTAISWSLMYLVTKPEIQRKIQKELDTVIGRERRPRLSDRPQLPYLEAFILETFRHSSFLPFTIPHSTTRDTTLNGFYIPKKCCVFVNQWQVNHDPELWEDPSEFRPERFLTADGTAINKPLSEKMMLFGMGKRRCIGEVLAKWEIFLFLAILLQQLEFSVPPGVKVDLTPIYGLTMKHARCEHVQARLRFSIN
The next assay has as its system 3D7. Briefly: qHTS profiling for inhibitors of Plasmodium falciparum proliferation (AID 504749). Further: nearly all actives have a fitted effect of over 60% in size. The conditions noted are these: P. falciparum in erythrocytes, SYBR Green DNA, 72 h; series mostly up to 12.8 µM. Put shortly: (§1)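 Infected RBCs, 0.3% parasitemia/2.5% Hct final; cpd 72 h, 37 C, 5% CO2; lysis buffer with saponin/triton/SYBR Green I, o/n RT dark; FI 485/535; norm. to artemisinin (0.29 uM) and DMSO.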
(In qHTS, concentration-response curves come from the screen itself.)

The next assay has as its system AA1029. The description is as above. The conditions noted are these: P. falciparum in erythrocytes, SYBR Green DNA, 72 h; series mostly up to 12.8 µM. A digest of the protocol:
as §1

In a further assay the test system is ATS189. The assay is described as above. To be noted: P. falciparum in erythrocytes, SYBR Green DNA, 72 h; series mostly up to 12.8 µM. A digest of the protocol:
as §1

Another assay has as its system CP250. Described as above. The conditions noted are these: P. falciparum in erythrocytes, SYBR Green DNA, 72 h; series mostly up to 12.8 µM. A digest of the protocol: as §1
The next assay concerns CP265. The description is as above. The conditions noted are these: P. falciparum in erythrocytes, SYBR Green DNA, 72 h; series mostly up to 12.8 µM. Put shortly: as §1
The next assay concerns DIV30. Described as above. To be noted: P. falciparum in erythrocytes, SYBR Green DNA, 72 h; series mostly up to 12.8 µM. Put shortly:
as §1

The next assay concerns PC26. Described as above. To be noted: P. falciparum in erythrocytes, SYBR Green DNA, 72 h; series mostly up to 12.8 µM. A digest of the protocol:
as §1

The test system of the next assay is TAB109. Described as above. The conditions noted are these: P. falciparum in erythrocytes, SYBR Green DNA, 72 h; series mostly up to 12.8 µM. A digest of the protocol: as §1
A further assay concerns CP185. Described as above. The conditions noted are these: P. falciparum in erythrocytes, SYBR Green DNA, 72 h; series mostly up to 12.8 µM. A digest of the protocol:
as §1

In the next assay the test system is CP192. Described as above. To be noted: P. falciparum in erythrocytes, SYBR Green DNA, 72 h; series mostly up to 12.8 µM. Put shortly: as §1
For another assay, the system named is CP201. The description is as above. The conditions noted are these: P. falciparum in erythrocytes, SYBR Green DNA, 72 h; series mostly up to 12.8 µM. A digest of the protocol:
as §1

A further assay has as its system CP238. The description is as above. The conditions noted are these: P. falciparum in erythrocytes, SYBR Green DNA, 72 h; series mostly up to 12.8 µM. A digest of the protocol: as §1
The test system of the next assay is CP262. The assay is described as above. The conditions noted are these: P. falciparum in erythrocytes, SYBR Green DNA, 72 h; series mostly up to 12.8 µM. A digest of the protocol:
as §1

A further assay has as its system CP268. The description is as above. The conditions noted are these: P. falciparum in erythrocytes, SYBR Green DNA, 72 h; series mostly up to 12.8 µM. Put shortly:
as §1

For another assay, the system named is CP291. Described as above. The conditions noted are these: P. falciparum in erythrocytes, SYBR Green DNA, 72 h; series mostly up to 12.8 µM. Put shortly:
as §1

The test system of a further assay is CP315. Described as above. To be noted: P. falciparum in erythrocytes, SYBR Green DNA, 72 h; series mostly up to 12.8 µM. A digest of the protocol:
as §1

The test system of a further assay is JCK. Described as above. The conditions noted are these: P. falciparum in erythrocytes, SYBR Green DNA, 72 h; series mostly up to 12.8 µM. Put shortly: as §1
For the next assay, the system named is PAD. The description is as above. The conditions noted are these: P. falciparum in erythrocytes, SYBR Green DNA, 72 h; series mostly up to 12.8 µM. Put shortly: as §1
The next assay concerns SC27B. The description is as above. To be noted: P. falciparum in erythrocytes, SYBR Green DNA, 72 h; series mostly up to 12.8 µM. Put shortly:
as §1
Potency means the concentration at half of the fitted maximal effect.

In the case of `C=C(C)[C@H]1CC[C@]2(C(=O)O)CC[C@]3(C)[C@@H](CC[C@H]4[C@@]5(C)CC[C@@H](O)C(C)(C)[C@@H]5CC[C@@]43C)[C@H]12`, the Potency result in assay [1] was “inactive”.

Consider `CC1(C)O[C@H]2C[C@@H]3[C@H]4CCC5=CC(=O)CC[C@@]5(C)[C@]4(F)[C@@H](O)C[C@@]3(C)[C@@]2(C(=O)CCl)O1`, for which the Potency result in [1] was “inactive”. The Potency with 3D7 was 3.98 µM (active); with AA1029, 2.82 µM (active); in the assay on ATS189 it was 3.55 µM (active); with CP250, 3.98 µM (active); in the assay on CP265 it was 3.98 µM (active); in the assay with DIV30, 5.73 µM (active). Also, the Potency was 6.42 µM (active) in the assay on PC26 and 1.41 µM (active) in the assay on TAB109.

In the case of `O[C@@](CCN1CCCCC1)(c1ccccc1)[C@@H]1C[C@H]2C=C[C@@H]1C2`, in [1], the Potency entry is “inactive”.

Consider `C[C@@H]1C[C@@H]2[C@H]3CCC4=CC(=O)C=C[C@]4(C)[C@]3(F)[C@@H](O)C[C@]2(C)[C@@]1(O)C(=O)CO`, for which the Potency entry in assay [1] is “inactive”.

For `CCC[C@H]1C[C@H](C(=O)N[C@H]([C@@H]2O[C@H](SC)[C@@H](O)[C@H](O)[C@@H]2O)[C@H](C)O)N(C)C1`, in assay [1], the Potency entry is “inactive”.

Take `CC=C(/C(=C/C)c1ccc(O)cc1)c1ccc(O)cc1`: the Potency in [1] is 15.8 µM (active). Moreover, the Potency result in the assay on 3D7, in the assay with AA1029, with ATS189, in the assay with CP185, with CP192 and in the assay on CP201 was “inactive” in each case. The Potency entry in the assay with CP238, in the assay on CP250, in the assay with CP262, in the assay on CP265, in the assay with CP268 and with CP291 was “inactive” each time. The Potency entry with CP315, with DIV30, in the assay with JCK, with PAD, with PC26 and in the assay on SC27B was “inactive” each time. In addition, the Potency result in the assay with TAB109 is “inactive”.

For `Cc1onc(-c2c(F)cccc2Cl)c1C(=O)N[C@H]1C(=O)N2[C@H]1SC(C)(C)[C@H]2C(=O)O`, the Potency result in assay [1] is “inactive”.

For the molecule `COc1cc2c(cc1OC)-c1cc3ccc(OC)c(OC)c3c[n+]1CC2`, the Potency entry in assay [1] is “inactive”.

Take `C=C(C)[C@H]1CC[C@]2(CO)CC[C@]3(C)[C@@H](CC[C@H]4[C@@]5(C)CC[C@@H](O)C(C)(C)[C@@H]5CC[C@@]43C)[C@H]12`: in assay [1], the Potency entry is “inactive”.

Consider `CCC(=O)[C@@]1(C)[C@H](C)C[C@@H]2[C@@H]3CCC4=CC(=O)C=C[C@@]4(C)[C@H]3[C@H](O)C[C@]21C`, for which the Potency result (in [1]; with AA1029; in the assay on ATS189; with CP185; with CP192; with CP201) was “inactive” each time. In addition, the Potency result in the assay on CP238, in the assay on CP250, in the assay on CP262, with CP265, in the assay on CP268 and in the assay with CP291 was “inactive” throughout. The Potency result in the assay on CP315, in the assay on DIV30, in the assay on JCK, with PAD, in the assay with PC26 and in the assay with SC27B was “inactive” throughout. In addition, in the assay with TAB109, the Potency entry is “inactive”.

For the molecule `O=C(OC[C@@H](O)CO)c1ccccc1Nc1ccnc2cc(Cl)ccc12`, the Potency in assay [1] was 5.01 µM (active). Further, the Potency result in the assay on 3D7, with AA1029, in the assay on ATS189, in the assay on CP185, in the assay on CP192 and in the assay with CP201 was “inactive” throughout. For the same molecule, the Potency entry with CP238, in the assay with CP250, in the assay with CP262, in the assay on CP265, in the assay with CP268 and in the assay on CP291 was “inactive” throughout. For the same molecule, the Potency result in the assay on CP315, in the assay on DIV30, with JCK, in the assay with PC26, in the assay on SC27B and in the assay on TAB109 was “inactive” each time.

Regarding `NC(=O)N[C@H]1NC(=O)NC1=O`, the Potency entry (in [1]; with AA1029; with ATS189; in the assay with CP185; in the assay on CP192; in the assay on CP201) was “inactive” in each case. Besides, the Potency entry in the assay with CP238, in the assay with CP250, in the assay on CP262, in the assay with CP265, in the assay on CP268 and with CP291 was “inactive” each time. The Potency result in the assay on CP315, in the assay on DIV30, in the assay with JCK, in the assay with PAD, in the assay with PC26 and in the assay on SC27B was “inactive” each time. In addition, the Potency result with TAB109 was “inactive”.

As for `C=N[C@H](C(=O)N[C@@H]1C(=O)N2[C@@H]1SC(C)(C)[C@@H]2C(=O)O)c1ccccc1`, the Potency entry in assay [1] is “inactive”.

For `O=C1C=CC(=O)c2c1ccc1c2ccc2ccccc21`, the Potency in assay [1] was 0.794 µM (active).

As to `Clc1cnccn1`, the Potency result in [1] is “inactive”.

Turning to `C1CCC(C(C[C@@H]2CCCCN2)C2CCCCC2)CC1`, the Potency in [1] was 6.31 µM (active).

`Nc1ncnc2c1ncn2[C@@H]1O[C@H](COP(=O)(O)O)[C@@H](O)[C@@H]1O`: the Potency result in assay [1] was “inactive”.

Consider `CCN(CC)CCOC(=O)[C@@H](c1ccccc1)C1CCCCC1`, for which the Potency in assay [1] is 1.26 µM (active).

With `C[C@H](CCC(=O)NCC(=O)O)[C@H]1CC[C@H]2[C@H]3[C@@H](C[C@@H](O)[C@]12C)[C@]1(C)CC[C@H](O)C[C@@H]1C[C@@H]3O`, the Potency entry in assay [1] was “inactive”.

As to `C[C@@H]1Cc2ccccc2N1NC(=O)c1ccc(Cl)c(S(N)=O)c1` (some centres undefined), the Potency result (in assay [1]; with 3D7; in the assay on AA1029; in the assay on ATS189; with CP185; in the assay with CP192) was “inactive” throughout. Moreover, the Potency entry in the assay on CP201, in the assay on CP238, in the assay on CP250, in the assay with CP262, in the assay with CP265 and with CP268 was “inactive” throughout. Besides, the Potency entry in the assay with CP291, in the assay with CP315, in the assay with DIV30, with JCK, with PAD and in the assay on PC26 was “inactive” in each case. Moreover, the Potency entry with SC27B and in the assay with TAB109 was “inactive” in each case.

Take `N#Cc1cccc(-c2cncnc2-n2ccnc2)c1`: in assay [1], the Potency is 15.8 µM (active).

Regarding `Cc1nccn1C[C@@H]1CCc2c(c3ccccc3n2C)C1=O`, the Potency in assay [1] was 3.98 µM (active).

As for `O=C(O)[C@@H]1[C@@H]2C[C@H]3c4[nH]c5ccccc5c4CCN3C[C@@H]2CC[C@@H]1O`, the Potency in assay [1] is 12.6 µM (active) and inactive. For the same molecule, the Potency result with 3D7, in the assay with CP250, in the assay with CP268, with JCK, with PC26 and with SC27B was “inactive” in each case.
